Source: PubChem BioAssay
Compounds with a hit are over-represented: about 2.2% of the library has one in this group of screens.
IEC-6 tox – IEC-6 cytotoxicity, counter-screen for KLF5 inhibitors; AID 1825; inhibition, % at 5 µM; luminescence viability; actives 0.78% (n = 290,000); in the data active means inhibition above about 22%;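 further: 0% = plate median of test compound wells and 100% = cytotoxic reference compound wells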
APP 5UTR inh – APP translation inhibition | AID 1285 | actives 0.82% (n = 190,000) | SH-SY5Y APP 5'UTR-luciferase reporter, luminescence | inhibition, % at 2 µM;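 active means inhibition above a set limit, derived from the sample mean plus 3 SD, cut at about 45% in these data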
BaF3 parental – parental Ba/F3 viability inhibition as JAK2V617F counter-screen; inhibition, % at 5.6 µM; CellTiter-Glo ATP luminescence; actives 1.1% (n = 220,000);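 active means inhibition above a per-campaign cutoff, the mean inhibition of all tested compounds plus 3 SD, cut at about 27% in these data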;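 further: 0% = DMSO wells and 100% = JAK Inhibitor I control wells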
KLF5 inh – kruppel-like factor 5 inhibition. DLD-1 KLF5 promoter-luciferase reporter, luminescence. inhibition, % at 5 µM. actives 0.23% (n = 290,000). AID 1700;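 active means inhibition above a per-plate limit of that plate's mean compound inhibition plus 3 SD, cut at about 60% in these data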;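 further: 0% = DMSO wells and 100% = LY294002 at 200 µM; higher means less KLF5 promoter-driven luciferase light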
Ba/F3 V617F tox – lowers viability of Ba/F3 cells expressing EpoR and JAK2V617F; actives 1.1% (n = 220,000); ATP luminescence; inhibition, % at 5.6 µM; AID 1446;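 active means inhibition above the campaign mean plus 3 SD over all tested compounds, cut at about 24% in these data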;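 further: cytokine-independent growth of Ba/F3 cells driven by EpoR plus mutant JAK2; 0% = DMSO-treated cells and 100% = JAK inhibitor I control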
aSyn 5UTR inh – 5' untranslated region of α-synuclein, MLPCN primary screen; actives 0.82% (n = 300,000); alpha-synuclein 5'UTR reporter, inhibitor activity; inhibition, % (tested at 7.5 µM); in the data active means inhibition above about 60%;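 further: H4 neuroglioblastoma cells stably carrying SNCA 5'UTR luciferase fusion; 0% = DMSO wells and 100% = positive control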
Active calls of the source: *; . = no result shown.

SMILES	IEC-6 tox	APP 5UTR inh	BaF3 parental	KLF5 inh	Ba/F3 V617F tox	aSyn 5UTR inh
COc1ccccc1NCCC(=O)O	-12.1	.	-2.9	-41.5	0.0	3.8
COc1ccc(-c2cc3nc(C)cc(N)n3n2)cc1	22.1*	-147.4	22.3	-20.8	21.4	45.1
OC(COCc1ccco1)CN1CCN(C(c2ccccc2)c2ccccc2)CC1 (stereo not drawn)	6.8	-16.7	4.1	-31.0	2.5	3.3
C/C(N)=C(/C#N)C(=O)COC(=O)CSc1ccccc1	1.3	-11.1	4.3	-1.3	3.1	19.0
O=C(NCC1CCCO1)c1ccc([N+](=O)[O-])o1 (stereo not drawn)	5.6	.	.	-11.4	.	-90.0
CC1CCc2cccc3c2N1c1cc(C#N)c(C#N)cc1O3 (stereo not drawn)	4.7	9.2	2.8	-33.0	2.3	71.4*
Oc1c(C(c2ccccc2Cl)N2CCCC2)ccc2cccnc12 (stereo not drawn)	12.3	7.2	68.4*	73.3*	82.7*	97.3*
c1ccc(CCNCCCOc2cccc3ccccc23)cc1	-0.6	.	.	-23.7	.	5.8
COc1ccc(/C=C2\CCc3ccccc3C2=O)cc1CN1CCOCC1	-8.8	.	-1.6	-29.3	-0.5	62.5*
O=C(O)[C@@H]1CCCC[C@@H]1C(=O)N1CCc2ccccc2C1CN1C(=O)c2ccccc2C1=O (stereo partly drawn)	-1.3	19.9	-2.1	-28.9	-3.3	67.7*
CCCCOc1ccc(C(=O)NNC(=S)NC(=O)CC)cc1	3.2	56.0*	7.0	-11.4	-1.4	85.4*
Nc1ccc(Oc2cccc(Oc3ccc(N)cc3)c2)cc1	-2.2	49.4*	7.9	25.7	2.1	87.2*
CCOC(=O)C1=C(c2ccccc2)N=C2SCC(=O)N2C1c1cccc(OC)c1 (stereo not drawn)	-1.2	60.8*	3.4	-28.1	0.8	-5.8
COCCSc1ccccc1C(=O)N1CCN(Cc2ccccc2)CC1	0.7	14.2	7.5	-17.8	3.6	1.6
CCSC1=C(C#N)C(c2ccc(C)s2)CC(=O)N1 (stereo not drawn)	-1.4	-2.2	0.0	-3.5	-2.1	18.4
CCOc1ccc(NC(=O)CN(C)C(=O)c2cn(-c3ccccc3)nc2-c2cccs2)cc1OCC	2.0	.	.	-27.3	.	-4.7
CC1CCN(S(=O)(=O)c2cccc(C(=O)NC3CCCC3)c2)CC1	-2.5	.	.	-8.2	.	2.4
O=C(N/N=C/c1cn(Cc2ccccc2)c2ccccc12)c1cc(O)cc(O)c1	-4.3	.	.	-18.0	.	62.1*
N#CC(c1cccc(Cl)c1)c1ccc2c(C(F)(F)F)cc(C(F)(F)F)nc2n1 (stereo not drawn)	1.1	8.5	-0.8	8.9	-3.8	97.0*
COc1ccc(C(=O)Nn2c(SCC(=O)N3CCC(C)CC3)nc3ccccc3c2=O)cc1	13.7	-31.1	18.2	13.7	16.6	82.8*
COc1ccc(/C=N/NC(=O)c2cccc(Br)c2)cc1COc1ccccn1	1.5	.	2.7	-16.8	-4.7	-4.9
CCN(C(=O)CC(C)C)c1nnc(Cn2nnc3ccccc32)s1	-3.6	4.1	11.3	-17.5	-3.2	17.2
Cc1ccc(NC(=O)c2ccc(NS(=O)(=O)c3c(C)noc3C)cc2)cc1C	5.6	-9.1	1.6	-32.7	0.1	8.5
O=C(Nc1ccccc1)Nc1cccc(Cl)c1Cl	6.7	-55.3	5.2	-14.8	-2.0	-237.2
CCO[C@H]1OC(C(=O)NCc2nc3ccccc3[nH]2)=C[C@@H](c2ccc(Br)cc2)[C@@H]1CCCO	.	.	.	.	.	-3.7
SMILES	IEC-6 tox	APP 5UTR inh	BaF3 parental	KLF5 inh	Ba/F3 V617F tox	aSyn 5UTR inh
CCN1CCN(S(=O)(=O)c2ccc(C(=O)Nc3sc4c(c3C(N)=O)CCN(CC)C4)cc2)CC1	-0.7	.	.	-5.0	.	-7.2
CCCC(c1nnnn1CS(=O)(=O)c1ccc(C)cc1)N1CCC(C(N)=O)CC1 (stereo not drawn)	1.3	.	.	17.7	.	9.6
O=c1[nH]c2ccccc2n1C1CCCCC1	4.8	64.1*	1.4	4.0	-1.7	7.5
CC1(C)CC(=O)c2c(nc(SCC(=O)Nc3nsc(-c4ccccc4)n3)c(C#N)c2-c2ccccc2)C1	1.9	-10.2	-0.8	-26.1	-2.5	74.1*
CCOC(=O)C1(C)NC(c2ccco2)C2C(=O)N(c3ccc(C)cc3)C(=O)C21 (stereo not drawn)	-5.2	-8.3	2.2	-13.9	-0.6	-2.9
COc1ccc2c(c1)[N+](C)(C)C(C)(C)C=C2C	-0.9	10.0	46.7*	6.9	26.1*	-6.7
O=C(CC1C(=O)NCCN1Cc1c(F)cccc1Cl)NCCc1ccccn1 (stereo not drawn)	1.0	8.1	7.8	-21.4	2.8	3.0
CN(C)c1ccc(/C=C/c2ccc3ccccc3n2)cc1	21.1	.	22.1	104.5*	15.2	89.1*
CCOC(=O)n1c(=O)n(Cc2ccccc2C)c2ccccc21	6.6	9.5	5.0	-8.9	-1.6	-1.9
CCCCCCOc1ccc(/C(N)=N/O)cc1	0.4	-78.2	36.8*	-99.9	27.0*	-173.1
Cc1cc(C(=O)COc2cccnc2[N+](=O)[O-])c(C)n1-c1ccccc1F	-7.1	.	-4.5	-30.5	-2.4	67.5*
COc1ccc(/C=C/c2cc(-c3ccc(C)cc3)o[n+]2C)cc1	2.4	-1.1	93.4*	50.0	101.0*	89.2*
COc1ccc(NC(=O)c2cn(-c3ccccc3)nc2-c2ccncc2)cc1	-0.8	10.4	8.8	-33.5	1.8	-25.2
CSc1ncc(Cl)c(C(=O)Nc2ccccc2Cl)n1	4.2	-5.9	6.7	-10.2	1.5	44.7
COCCn1nnnc1CN1CCN(C(=O)c2ccco2)CC1	1.4	.	.	1.7	.	4.8
Cc1c(Cc2ccccc2)sc(/N=C/c2ccc3ccccc3c2)c1C(N)=O	8.2	53.4*	1.8	4.8	-2.5	.
O=C(NC1CCCCNC1=O)c1ccco1 (stereo not drawn)	-6.7	.	.	-18.9	.	-5.6
CCCOc1ccc(/C=N/Nc2cc(N3CCOCC3)ncn2)c(O)c1	-2.1	.	.	79.3*	.	3.1
COc1cccc2sc(N(CCCN(C)C)C(=O)c3ccc(S(=O)(=O)N4CCCc5ccccc54)cc3)nc12	-2.5	.	.	-10.7	.	64.1*
Cc1ccc2nc(SCC(=O)NCc3ccco3)[nH]c2c1	0.7	50.6*	-0.5	-5.2	-3.0	-40.3
O=C(N/N=C/c1cccnc1)c1ccc([N+](=O)[O-])cc1	1.6	4.5	0.8	-13.4	-2.9	14.2
OCC1OC(n2nc3ccccc3n2)C(O)C(O)C1O (stereo not drawn)	-11.5	13.7	27.6*	-11.7	-0.6	27.2
Cc1cccc(C=Nc2ccccc2C(N)=O)c1	9.0	1.4	9.2	13.4	8.7	-69.8
Cc1c(C(=O)C(=O)N2CC=C(c3ccccc3)CC2)c2ccccc2n1C	46.9*	82.0*	28.4*	38.2	77.0*	55.1
Cc1ccc(-c2nn3nnnc3c3ccccc23)cc1C	-2.0	-10.4	-1.0	-9.4	-3.1	34.7
